Of roughly 7,900 targets only a part is listed; those with a hit were picked by preference. About 0.6% of all pairs of compound and target were hits.
Each target was assayed with C1=CC(=C(C=C1Cl)C2=NC3=NC=CN=C3C(=N2)NC4=CC=NC=C4)F (assay: log2 fold change, soluble protein after heating vs DMSO (PISA); higher = thermal stabilisation; K562 cells, 10 uM, 30 min; active = over 0.2 and 3.5 SD of the protein, either way, in both replicates (recomputed)).
How it was run: (§1)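 K562 cells at 2×10^6 cells/mL were exposed to 10 μM compound for 30 min, then aliquots were heated for 3 min across 48°C-58°C, pooled, and extracted in PBS containing 0.5% NP-40 at 4°C. The supernatant after 21,000xg for 90 min was taken as soluble protein and measured by TMTpro 16plex LC-MS/MS with channel sums equalised. Thermal stability is reported relative to control samples, with values from duplicates. Fold changes are given on a log2 scale.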

Chain of UniProt Q9BWU1 (Q9BWU1 whole entry, looked up): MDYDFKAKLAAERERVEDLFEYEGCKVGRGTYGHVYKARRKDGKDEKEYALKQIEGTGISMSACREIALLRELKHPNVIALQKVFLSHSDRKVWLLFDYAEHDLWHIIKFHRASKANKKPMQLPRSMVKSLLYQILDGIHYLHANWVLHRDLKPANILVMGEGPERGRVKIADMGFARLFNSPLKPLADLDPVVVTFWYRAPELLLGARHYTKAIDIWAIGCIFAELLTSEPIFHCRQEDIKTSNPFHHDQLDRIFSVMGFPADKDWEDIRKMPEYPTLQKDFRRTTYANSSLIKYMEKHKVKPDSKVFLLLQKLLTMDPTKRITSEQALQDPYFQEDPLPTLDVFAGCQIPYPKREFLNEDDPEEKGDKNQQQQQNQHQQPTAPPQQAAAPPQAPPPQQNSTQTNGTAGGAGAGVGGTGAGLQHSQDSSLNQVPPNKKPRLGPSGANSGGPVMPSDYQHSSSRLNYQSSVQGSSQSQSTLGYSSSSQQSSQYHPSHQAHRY
Chain of UniProt Q00535 (Q00535 whole entry, looked up): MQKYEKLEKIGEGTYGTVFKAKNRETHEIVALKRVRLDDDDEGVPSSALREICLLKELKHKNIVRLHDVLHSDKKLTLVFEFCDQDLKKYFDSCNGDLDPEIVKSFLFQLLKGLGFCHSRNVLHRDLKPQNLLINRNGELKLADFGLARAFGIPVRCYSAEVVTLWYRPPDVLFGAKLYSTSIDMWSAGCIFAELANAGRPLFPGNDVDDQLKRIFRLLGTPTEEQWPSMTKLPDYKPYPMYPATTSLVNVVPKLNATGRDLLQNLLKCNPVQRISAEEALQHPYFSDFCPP
Chain of UniProt Q14746 (Q14746 whole entry, looked up): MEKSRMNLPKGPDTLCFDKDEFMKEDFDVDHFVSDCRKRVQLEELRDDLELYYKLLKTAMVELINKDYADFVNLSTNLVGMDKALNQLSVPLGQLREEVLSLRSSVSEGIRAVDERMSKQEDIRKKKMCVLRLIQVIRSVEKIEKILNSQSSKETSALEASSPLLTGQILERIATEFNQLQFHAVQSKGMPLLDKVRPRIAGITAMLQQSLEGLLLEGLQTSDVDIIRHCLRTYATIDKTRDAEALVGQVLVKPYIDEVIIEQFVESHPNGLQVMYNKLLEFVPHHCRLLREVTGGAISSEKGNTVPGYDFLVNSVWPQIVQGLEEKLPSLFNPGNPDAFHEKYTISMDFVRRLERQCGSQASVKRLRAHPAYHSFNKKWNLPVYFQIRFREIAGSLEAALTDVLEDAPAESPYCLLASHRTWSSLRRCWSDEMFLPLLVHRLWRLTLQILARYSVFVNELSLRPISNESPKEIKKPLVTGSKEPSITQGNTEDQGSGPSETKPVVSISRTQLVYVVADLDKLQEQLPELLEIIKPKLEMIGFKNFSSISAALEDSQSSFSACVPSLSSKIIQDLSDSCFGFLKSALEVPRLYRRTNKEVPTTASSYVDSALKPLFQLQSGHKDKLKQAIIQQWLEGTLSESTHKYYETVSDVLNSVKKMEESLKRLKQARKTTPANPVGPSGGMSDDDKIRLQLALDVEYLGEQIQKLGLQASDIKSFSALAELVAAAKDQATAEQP
Chain of UniProt O95628 (O95628 whole entry, looked up): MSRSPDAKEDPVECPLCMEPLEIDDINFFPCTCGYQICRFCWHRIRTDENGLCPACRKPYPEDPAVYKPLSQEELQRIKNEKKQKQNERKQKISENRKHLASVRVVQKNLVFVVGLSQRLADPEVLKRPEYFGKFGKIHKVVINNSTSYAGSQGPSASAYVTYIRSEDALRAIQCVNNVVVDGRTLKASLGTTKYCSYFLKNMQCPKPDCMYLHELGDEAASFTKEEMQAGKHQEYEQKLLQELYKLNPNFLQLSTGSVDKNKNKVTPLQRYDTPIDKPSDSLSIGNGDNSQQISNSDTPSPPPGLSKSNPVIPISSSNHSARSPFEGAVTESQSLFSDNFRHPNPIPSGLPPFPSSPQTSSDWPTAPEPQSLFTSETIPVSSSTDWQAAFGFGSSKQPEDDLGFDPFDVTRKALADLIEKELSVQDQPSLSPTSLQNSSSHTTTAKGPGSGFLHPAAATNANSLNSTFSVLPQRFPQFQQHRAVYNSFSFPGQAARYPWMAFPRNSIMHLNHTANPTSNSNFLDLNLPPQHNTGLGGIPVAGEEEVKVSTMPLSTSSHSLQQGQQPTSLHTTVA
Chain of UniProt Q9Y2V0 (Q9Y2V0 whole entry, looked up): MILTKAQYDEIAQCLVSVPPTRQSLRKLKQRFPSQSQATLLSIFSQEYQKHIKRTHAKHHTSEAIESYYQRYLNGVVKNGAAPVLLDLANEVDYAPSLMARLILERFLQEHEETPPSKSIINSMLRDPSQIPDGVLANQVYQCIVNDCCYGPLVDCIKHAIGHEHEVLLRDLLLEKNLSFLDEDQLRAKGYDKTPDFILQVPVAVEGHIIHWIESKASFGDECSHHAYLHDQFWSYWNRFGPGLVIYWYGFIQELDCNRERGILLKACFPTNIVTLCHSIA
Chain of UniProt Q96MX0 (Q96MX0 whole entry, looked up): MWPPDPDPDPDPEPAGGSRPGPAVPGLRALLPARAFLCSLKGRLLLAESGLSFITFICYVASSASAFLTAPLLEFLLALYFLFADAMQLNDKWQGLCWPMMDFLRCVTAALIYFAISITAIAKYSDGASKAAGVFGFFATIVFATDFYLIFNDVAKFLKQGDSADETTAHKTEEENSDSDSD
Chain of UniProt P51636 (P51636 whole entry, looked up): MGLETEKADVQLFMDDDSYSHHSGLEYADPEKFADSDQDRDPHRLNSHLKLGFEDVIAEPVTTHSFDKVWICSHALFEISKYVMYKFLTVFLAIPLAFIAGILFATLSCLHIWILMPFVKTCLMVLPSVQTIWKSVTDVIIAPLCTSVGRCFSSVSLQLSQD
Chain of UniProt P11802 (P11802 whole entry, looked up): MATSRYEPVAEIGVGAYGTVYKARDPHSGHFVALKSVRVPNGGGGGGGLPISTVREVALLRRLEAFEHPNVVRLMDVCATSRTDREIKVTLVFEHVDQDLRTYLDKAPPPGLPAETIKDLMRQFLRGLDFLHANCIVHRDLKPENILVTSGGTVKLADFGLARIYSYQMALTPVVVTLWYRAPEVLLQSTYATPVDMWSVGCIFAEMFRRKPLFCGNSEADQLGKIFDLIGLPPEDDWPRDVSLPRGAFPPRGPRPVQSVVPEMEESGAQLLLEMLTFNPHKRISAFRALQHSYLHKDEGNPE
Chain of UniProt P24863 (P24863 whole entry, looked up): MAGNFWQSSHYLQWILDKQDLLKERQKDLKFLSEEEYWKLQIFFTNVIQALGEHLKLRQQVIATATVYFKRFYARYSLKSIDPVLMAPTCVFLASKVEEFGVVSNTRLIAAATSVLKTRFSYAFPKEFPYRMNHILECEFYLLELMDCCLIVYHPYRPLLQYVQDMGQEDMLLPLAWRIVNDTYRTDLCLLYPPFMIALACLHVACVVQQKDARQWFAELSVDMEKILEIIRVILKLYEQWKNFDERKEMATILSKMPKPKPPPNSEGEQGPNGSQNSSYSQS
Chain of UniProt Q14061 (Q14061 whole entry, looked up): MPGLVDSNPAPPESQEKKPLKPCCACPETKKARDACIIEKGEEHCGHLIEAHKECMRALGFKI
Chain of UniProt Q16740 (Q16740 whole entry, looked up): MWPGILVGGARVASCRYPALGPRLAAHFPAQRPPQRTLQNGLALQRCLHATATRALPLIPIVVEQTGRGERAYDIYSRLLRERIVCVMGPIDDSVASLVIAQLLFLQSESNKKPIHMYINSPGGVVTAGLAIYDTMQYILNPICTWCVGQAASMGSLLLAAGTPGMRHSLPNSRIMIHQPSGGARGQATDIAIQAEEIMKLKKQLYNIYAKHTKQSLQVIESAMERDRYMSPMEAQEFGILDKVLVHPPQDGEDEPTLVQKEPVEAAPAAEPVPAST
Chain of UniProt P51790 (P51790 whole entry, looked up): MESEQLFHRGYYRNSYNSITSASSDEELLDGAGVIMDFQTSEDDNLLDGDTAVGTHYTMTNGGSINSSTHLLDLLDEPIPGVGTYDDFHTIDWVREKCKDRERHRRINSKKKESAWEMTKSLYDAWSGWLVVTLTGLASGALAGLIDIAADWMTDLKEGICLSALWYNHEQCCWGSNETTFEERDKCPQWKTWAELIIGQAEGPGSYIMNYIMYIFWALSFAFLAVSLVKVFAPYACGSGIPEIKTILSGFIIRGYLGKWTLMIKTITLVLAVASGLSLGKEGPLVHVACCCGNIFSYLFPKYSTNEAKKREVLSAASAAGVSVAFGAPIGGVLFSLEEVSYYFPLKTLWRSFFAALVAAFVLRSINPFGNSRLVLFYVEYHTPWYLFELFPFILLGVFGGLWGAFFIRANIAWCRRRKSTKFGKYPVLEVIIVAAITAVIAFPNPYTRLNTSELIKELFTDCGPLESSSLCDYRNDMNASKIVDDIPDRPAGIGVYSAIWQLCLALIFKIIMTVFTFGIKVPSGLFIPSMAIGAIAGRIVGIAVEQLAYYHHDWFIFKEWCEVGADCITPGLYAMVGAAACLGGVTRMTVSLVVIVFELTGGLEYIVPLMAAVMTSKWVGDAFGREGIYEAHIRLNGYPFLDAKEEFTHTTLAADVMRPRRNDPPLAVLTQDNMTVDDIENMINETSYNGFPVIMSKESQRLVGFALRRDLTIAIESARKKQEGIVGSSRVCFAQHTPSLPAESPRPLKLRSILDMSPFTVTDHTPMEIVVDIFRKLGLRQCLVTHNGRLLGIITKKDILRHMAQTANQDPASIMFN
Chain of UniProt O75503 (O75503 whole entry, looked up): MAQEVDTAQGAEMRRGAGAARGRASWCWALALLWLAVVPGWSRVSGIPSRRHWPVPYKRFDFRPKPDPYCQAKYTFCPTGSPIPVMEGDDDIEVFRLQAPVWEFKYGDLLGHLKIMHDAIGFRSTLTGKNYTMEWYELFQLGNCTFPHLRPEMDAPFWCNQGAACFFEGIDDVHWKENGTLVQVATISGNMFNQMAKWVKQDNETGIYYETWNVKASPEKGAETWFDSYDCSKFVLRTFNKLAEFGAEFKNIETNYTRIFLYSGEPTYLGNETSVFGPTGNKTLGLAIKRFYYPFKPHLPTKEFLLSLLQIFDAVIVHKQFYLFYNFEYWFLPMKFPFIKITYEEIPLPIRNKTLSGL

log2 fold change, inactive:
CMTM3 (UniProt Q96MX0) 0.166
CDC25B isoform 4 (UniProt P30305) 0.036
CDK4 (UniProt P11802) -0.008
CLCN3 (UniProt P51790) -0.053
COX17 (UniProt Q14061) 0.375

The targets below were run with C1=CC(=CC=C1C2=NC3=C(N2)C=C(C=C3)C(=O)N)OC4=CC=C(C=C4)Cl in the same assay as above.
How it was run: as §1

log2 fold change, inactive:
CLUH, A0A494C0R8 -0.107
CHAF1A (UniProt Q13111) 0.053
CLINT1 isoform 3 (UniProt Q14677) -0.036
CCNC (UniProt P24863) -0.026
CLPP (UniProt Q16740) 0.037
COX7B (UniProt P24311) 0.006
CLN5 (UniProt O75503) 0.103
CDK19 (UniProt Q9BWU1) 0.268
CAV2 (UniProt P51636) 0.076
CDK5 (UniProt Q00535) -0.008
CLTB (UniProt P09497) -0.05
COG2 (UniProt Q14746) -0.026
C15orf41 (UniProt Q9Y2V0) -0.033
CNOT4 isoform 9 (UniProt O95628) 0.047
C19orf54 (UniProt Q5BKX5) 0.008
CLASP2 (UniProt O75122) 0.082
CCND3 (UniProt P30281) 0.036
CDCA2 (UniProt Q69YH5) -0.333

Source: the supplement of paper PMC10849652
